Assay results: PubChem BioAssay (Tox21)
Calls of active or inactive are those of the source. Entries that show only a call come without a potency. Calls follow the shape of the full dose curve. Square brackets hold non-standard residues; d marks the D form. Peptide text beside a SMILES is read from it. * marks the point of attachment. Sta = CC(C)C[C@H](N)[C@@H](O)CC(=O)O; Isovaleryl = CC(C)CC(=O)*

target: Gonadotropin-releasing hormone receptor (Homo sapiens) (UniProt P30968); experiment: Human gonadotropin-releasing hormone receptor (GnRHR) small molecule agonists, calcium flux assay in GnRHR-HEK293 cells (AID 1920063); conditions: calcium flux fluorescence, agonist mode; series mostly up to 57.6 µM; also: nearly all actives have a fitted effect of over 35% in size
Excerpt: National Center for Advancing Translational Sciences [NCATS]
Division of Preclinical Innovation [DPI]
U.S. Environmental Protection Agency [EPA]
National Institutes of Environmental Health Sciences [NIEHS]
National Toxicology Program [NTP]
U.S. Food and Drug Administration [FDA]
Gonadotropin-releasing hormone receptor (GnRHR) is a G-protein-coupled receptor (GPCR) and acts (through phospholipase C) to increase intracellular inositol trisphosphate and then release intracellular calcium stores. Cell-based GnRHR-Hek293 calcium influx assay is using HEK293 cells that have been genetically engineered to express the human GnRHR, which activity can be measured by calcium signaling. A compound/drug can activate (agonist) GnRHR that can be monitored by levels of intracellular calcium.
GnRHR-HEK293 cells developed by Codex Corp contain human GnRHR reporter gene, which was stably integrated into HEK 293 cells. The compound activation can be detected by fluorescence intensity via calcium flux assay. This cell line has been used to screen the Tox21 10K compound library to identify GnRHR agonists.
GnRHR-Hek293 cells were dispensed at 1500cells/4uL/well in 1536-well black wall/clear bottom plates using a multidrop dispenser. After the assay plates were incubated at a 37 C/5% CO2 incubator for 18 hours, 4 uL of Calcium Dye Solution was added to each well. The plates were incubated at 37 C for 1 hour. For agonist mode, 23 nL of compounds dissolved in DMSO, positive controls or DMSO only was transferred to the assay plate by a pin tool station. The fluorescence intensity in the plates was measured using FDSS 7000EX kinetic plate reader with a filter set of Ex/Em=480/540 for 3 min at 1 sec intervals. Each test compound was measured at 15 concentrations and in triplicates.

Gonadotropin-releasing hormone receptor (Homo sapiens), sequence (P30968 whole entry, looked up): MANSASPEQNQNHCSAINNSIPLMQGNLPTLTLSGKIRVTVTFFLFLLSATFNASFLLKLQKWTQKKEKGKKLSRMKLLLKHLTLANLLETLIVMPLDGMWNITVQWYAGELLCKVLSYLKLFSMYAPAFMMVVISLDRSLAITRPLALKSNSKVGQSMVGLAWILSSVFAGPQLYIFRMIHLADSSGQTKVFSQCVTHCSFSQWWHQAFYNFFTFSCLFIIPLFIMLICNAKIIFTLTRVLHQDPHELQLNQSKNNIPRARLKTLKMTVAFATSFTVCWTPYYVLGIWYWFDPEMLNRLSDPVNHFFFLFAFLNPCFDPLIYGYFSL

SMILES | Potency | activity change
O=C(/C=C/c1ccccc1)OC/C=C/c1ccccc1 | inactive | 
CC(C)C/C=C(\C=O)c1ccccc1 | inactive | 
O=C1CCCCCCCCCCCCCC1 | inactive | 
C#CC(C)(CC)OC(=O)c1ccccc1C(=O)O (stereo not given) | inactive | 
Cc1cccn2c(=O)c(-c3nnn[nH]3)cnc12 |  | -0.454% [at 11.8 µM, stronger effect = higher value] (inactive)
C[N+]1(C)CCC(=C(c2ccccc2)c2ccccc2)CC1 | inactive | 
CC(C)(C)c1ccccc1 | inactive | 
Nc1ccc(C(=O)NCC(=O)O)cc1 | inactive | 
CN(C)CCc1c[nH]c2ccc(C[C@H]3COC(=O)N3)cc12 | inactive | 
Cc1ccc(C(=O)c2ccccc2)cc1 | inactive | 
CCOC(=O)[C@H](CCc1ccccc1)N[C@H]1CS[C@H](c2cccs2)CN(CC(=O)O)C1=O | inactive | 
CC(C)(C)c1cccc(O)c1 | inactive | 
[O]=[Mo](=[O])=[O] |  | -0.246% [at 11.8 µM, stronger effect = higher value] (inactive)
O=c1[nH]ncc2ccccc12 | inactive | 
CCN(CC)C(=O)/C(C#N)=C/c1cc(O)c(O)c([N+](=O)[O-])c1 | inactive | 
CCOCCn1c(C2CCN(CCc3ccc(C(C)(C)C(=O)O)cc3)CC2)nc2ccccc21 | inactive | 
C[C@H](CCC(=O)O)[C@H]1CC[C@H]2[C@@H]3[C@H](O)C[C@@H]4C[C@H](O)CC[C@]4(C)[C@H]3C[C@H](O)[C@]12C | inactive | 
Nc1cc(C(=O)O)c(O)c(S(=O)(=O)O)c1 | inactive | 
CCN(CC)CCNC(=O)COc1ccc(Cl)cc1 | inactive | 
CC(C)CC(=O)N[C@H](C(=O)N[C@H](C(=O)N[C@@H](CC(C)C)[C@@H](O)CC(=O)N[C@@H](C)C(=O)N[C@@H](CC(C)C)[C@@H](O)CC(=O)O)C(C)C)C(C)C (Isovaleryl-VV[Sta]A[Sta]-OH) | inactive | 

SMILES | Potency | activity change
CCOc1nc(F)cc2nc(S(=O)(=O)Nc3c(Cl)cccc3C(=O)OC)nn12 | inactive | 
CC(C)(c1ccc(Oc2ccc3c(c2)C(=O)OC3=O)cc1)c1ccc(Oc2ccc3c(c2)C(=O)OC3=O)cc1 | inactive | 
CCC(C)(C)C(=O)O | inactive | 
CN(C(=O)CCCOc1ccc2[nH]c(=O)ccc2c1)C1CCCCC1 | inactive | 
O=C(O)c1cc(Cl)cc(Cl)c1 | inactive | 
NCC1CCC(C(=O)Oc2ccc(CCC(=O)O)cc2)CC1 (stereo not given) | inactive | 
Cc1cccc(C)c1NC(=O)CN1CCCC1 | inactive | 
NC(CS)C(=O)O (stereo not given) | inactive | 
CC(=O)OCC(=O)[C@@]1(OC(C)=O)[C@@H](C)C[C@H]2[C@@H]3C[C@H](F)C4=CC(=O)C=C[C@]4(C)[C@@]3(F)[C@@H](O)C[C@@]21C | inactive | 
CC1OCCC1=O (stereo not given) | inactive | 
Nc1ccnc(=O)[nH]1 | inactive | 
CN1C(=O)c2ccc([N+](=O)[O-])cc2C1=O | inactive | 
C=C(C)CCO | inactive | 
CC1(C)[C@H]2CC[C@]1(C)C(=O)C2 | inactive | 
CCCCCCCCCC#N | inactive | 
N#Cc1cscn1 | inactive | 
NS(=O)(=O)c1cc(C(=O)NN2C[C@H]3[C@H]4CCC(C4)[C@H]3C2)ccc1Cl | inactive | 
O=S(O)O |  | -0.296% [at 11.8 µM, stronger effect = higher value] (inactive)
CCCCCCCC/C=C\CCCCCCCC(=O)OC | inactive | 
OCCC(F)(F)C(F)(F)C(F)(F)C(F)(F)C(F)(F)C(F)(F)C(F)(F)C(F)(F)F | inactive | 
